From PubChem BioAssay
Hits are enriched below; roughly 0.9% of the tested compounds scored in any of these assays.
Tat transport – blocks Tat-dependent protein export in E. coli; E. coli MC4100 TorA-mCherry Tat export, fluorescence; inhibition, % at 10 µM; 340,000 tested, 0.036% active; AID 488895;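 active = mean replicate inhibition at least 50% and at least half of replicates individually reaching 50%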;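 note: exported cargo escapes ClpAP degradation while cytoplasmic cargo is degraded and loses fluorescence; 0% = median of neutral control wells and 100% = median of NaSCN control wells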
E coli growth-1 – counter-screen for AddAB inhibitors: E. coli growth inhibition. inhibition, % at 11.9 µM. 330,000 tested, 0.27% active. E. coli V3065 growth, OD600 absorbance, 18 h;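 active = inhibition above the campaign's mean inhibition across all tested compounds plus 3 SD, cut at about 9.9% in these data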;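 note: uninfected addAB+ strain grown without phage in ampicillin broth; 0% = DMSO wells and 100% = ciprofloxacin 0.95 µg/ml wells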
E coli growth-2 – blocks Escherichia coli growth; OD600, 23 h; stronger effect = lower value; OD600 absorbance (concentration not given with the values); 330,000 tested, 0.21% active;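 active = OD600 absorbance below the run mean of sample wells minus 3.6 SD, in any replicate, cut at about 0.56 in these data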
phage Ecoli inh – E. coli growth loss with phage present | growth absorbance | 360,000 tested, 0.26% active | AID 651602 | inhibition, % at 11.9 µM; in the data active = inhibition above about 11%
Calb FLC – affects C. albicans growth with fluconazole | C. albicans CaCi-2 (fluconazole-resistant clinical isolate) + fluconazole, Alamar Blue growth, 48 h | growth inhibition, % (test concentration not listed) | 300,000 tested, 0.57% active;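 active = growth inhibition above about 58% in most replicates, limit read from the data, passing the limit was not always enough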;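 note: all wells also contain fluconazole at 8 µg/ml as a sub-toxic cotreatment; 0% = median of DMSO wells and 100% = median of geldanamycin control wells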
AddAB inh – less growth of phage-infected E. coli with AddAB; E. coli expressing H. pylori AddAB, absorbance growth; inhibition, % at 11.9 µM; 330,000 tested, 0.29% active; in the data active = inhibition above about 12%;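 note: 0% = vehicle wells of infected cells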
* hit, by the source's call.

`COC(=O)C1=C(c2ccc(OC)c(OC)c2)CC2CCC1N2C(=O)NCc1ccc(F)cc1` (stereo unspecified) gave E coli growth-2 0.707.
Screening c1ccc(-c2nc(N3CCOCC3)s[n+]2-c2ccccc2)cc1 returned Tat transport -1.7, E coli growth-1 2.8, E coli growth-2 0.524*, phage Ecoli inh 1.6, Calb FLC -1.8 and AddAB inh 4.3.
`COC(=O)C1=C(c2ccc(C(C)=O)cc2)CC2CCC1N2C(=O)NCCNC(C)=O` (stereo unspecified) gave E coli growth-2 0.684.
[O-]c1ccccc1-[n+]1c(-c2ccccc2)cc(-c2ccccc2)cc1-c1ccccc1 was read as Tat transport 4.4, E coli growth-1 3.2, E coli growth-2 0.613, phage Ecoli inh 0.9, Calb FLC 96.2* and AddAB inh 6.5.
For Oc1ccccc1-[n+]1c(-c2ccccc2)cc(-c2ccccc2)cc1-c1ccccc1 the results were Tat transport 5.3, E coli growth-1 1.8, phage Ecoli inh 3.0, Calb FLC 2.4 and AddAB inh 5.0.
Screening O=C1C2CCN(CC2)C1Cc1ccc(OCCOc2ccccc2)cc1 (stereo unspecified) returned Tat transport -12.6, E coli growth-1 0.1, E coli growth-2 0.687, phage Ecoli inh 2.6, Calb FLC 108.5* and AddAB inh -1.3.
For O=[N+]([O-])c1ccc(C2[C@H]3C(c4ccccc4)=NC4(CCCC4)N23)cc1 (stereo partly specified) the results were Tat transport 4.3, E coli growth-1 -1.9, E coli growth-2 0.696, phage Ecoli inh 1.9, Calb FLC 99.4* and AddAB inh 1.7.
Screening COC(=O)C1=C(c2ccc(F)cc2OCc2ccccc2)CC2CCC1N2C(=O)NC1CCCCC1 (stereo unspecified) returned E coli growth-2 0.732.
For COC(=O)C1=C(c2ccc(F)cc2F)CC2CCC1N2C(=O)NC1Cc2ccccc2C1 (stereo unspecified) the results were E coli growth-2 0.635.
Screening COC(=O)C1=C(c2c(C)noc2C)CC2CCC1N2C(=O)NC1CC1 (stereo unspecified) returned E coli growth-2 0.684.
COc1ccc(-[n+]2c(-c3ccccc3)cc(-c3ccc(C)cc3)cc2-c2ccccc2)cc1 was read as Tat transport 0.6, E coli growth-1 0.7, phage Ecoli inh 2.8, Calb FLC 89.3* and AddAB inh 5.5.
Screening COC(=O)C1=C(c2ccc(-c3ccccc3)c(F)c2)CC2CCC1N2C(=O)NCCOc1ccccc1Cl (stereo unspecified) returned E coli growth-2 0.735.
Screening CC(C)c1oc(=O)cc2c1C(O)C1OC(=O)[C@@]3(C)CC(O)C(O)[C@@]2(C)C13 (stereo partly specified) returned E coli growth-2 0.695.
COc1ccc(-c2cc(-c3ccccc3)[n+](C)c(-c3ccccc3)c2)cc1 was read as Tat transport -2.7, E coli growth-1 0.1, E coli growth-2 0.711, phage Ecoli inh 4.0, Calb FLC 102.7* and AddAB inh -1.2.
Screening COc1cc2c3cc1Oc1c(OC)c(OC)cc4c1C(Cc1ccc(cc1)Oc1cc(ccc1O)CC3N(C)CC2)N(C)CC4 (stereo unspecified) returned E coli growth-2 0.65.
`COc1cc2cc(C(=O)N3CC(COS(C)(=O)=O)c4ccc(O)cc43)[nH]c2c(OC)c1OC` (stereo unspecified) gave Tat transport 57.7*.
For C[n+]1c(-c2ccccc2)cc(CCCCc2cc(-c3ccccc3)[n+](C)c(-c3ccccc3)c2)cc1-c1ccccc1 the results were Tat transport -3.4, E coli growth-1 1.4, E coli growth-2 0.659, phage Ecoli inh 2.5, Calb FLC 111.1* and AddAB inh -0.5.
COc1ccc(N/N=C/c2c(O)n(-c3ccc(C)c(C)c3)c(=O)[nH]c2=O)cc1 was read as Tat transport -2.0, E coli growth-1 -0.5, E coli growth-2 0.688, phage Ecoli inh 1.6, Calb FLC 0.1 and AddAB inh 3.9.
COC(=O)C1C(O)C(C)C(O)C(C)C=CC=C(C)C(=O)Nc2c(C)c(OC(C)=O)c3c(c2O)C(=O)C(C)=C2OCOC(=C23)C(C)=CC(C)(O)C(O)C(C)C1O (stereo unspecified) was read as E coli growth-2 0.122*.
For COC(=O)C1=C(c2ccc(F)cc2OCc2ccccc2)CC2CCC1N2C(=O)NCCN1CCOCC1 (stereo unspecified) the results were E coli growth-2 0.7.
CC1CCC2C(C)C(=O)OC3OC4(C)CCC1C32OO4 (stereo unspecified) was read as Tat transport -1.7, E coli growth-1 1.4, E coli growth-2 0.431*, phage Ecoli inh 2.6, Calb FLC 63.6 and AddAB inh 0.8.
CN(C)C1C(=O)C(C(N)=O)=C(O)[C@@]2(O)C(=O)C3=C(O)c4c(O)cccc4[C@@](C)(O)C3CC12 (stereo partly specified) was read as E coli growth-2 0.065*.
Cc1ccccc1-[n+]1c(-c2ccccc2)cc(-c2ccccc2)cc1-c1ccccc1 was read as Tat transport -0.7, E coli growth-1 -2.4, E coli growth-2 0.647, phage Ecoli inh 2.1, Calb FLC 112.2* and AddAB inh 2.4.
Cc1ccc(-c2cc(-c3ccccc3)cc(-c3ccccc3)[n+]2-c2ccc(C(=O)O)cc2)cc1 was read as Tat transport -7.5, E coli growth-1 -2.8, E coli growth-2 0.706, phage Ecoli inh 4.1, Calb FLC -12.5 and AddAB inh 2.9.
Screening C=C1C2C[C@]3(C1O)C1CC4[C@@]5(C)CCC(O)[C@@]4(C1N(CC)C5)C3CC2O (stereo partly specified) returned E coli growth-2 0.659.
Screening Cc1ccc(C=C2C(=O)NC(=O)N(CCc3ccc(F)cc3)C2=O)o1 returned E coli growth-2 0.689.
For O=C(O)c1ccc(-[n+]2c(-c3ccccc3)cc(-c3ccccc3)cc2-c2ccccc2)cc1 the results were Tat transport -7.6, E coli growth-1 -1.6, E coli growth-2 0.627, phage Ecoli inh 1.8, Calb FLC -14.4 and AddAB inh 2.6.
Nc1ccccc1-[n+]1c(-c2ccccc2)cc(-c2ccccc2)cc1-c1ccccc1 was read as Tat transport 3.1, E coli growth-1 1.4, E coli growth-2 0.67, phage Ecoli inh 4.5, Calb FLC 87.3* and AddAB inh 2.6.
Screening CN(C)C1C(=O)C(C(N)=O)=C(O)[C@@]2(O)C(=O)C3=C(O)c4c(O)cccc4[C@@](C)(O)C3C(O)C12 (stereo partly specified) returned E coli growth-2 0.0695*.
For COc1ccc(N/N=C/c2c(O)n(-c3cccc(C)c3)c(=O)[nH]c2=O)cc1 the results were Tat transport -1.6, E coli growth-1 1.9, E coli growth-2 0.624, phage Ecoli inh 2.3, Calb FLC 113.7* and AddAB inh 5.2.
